Assay outcomes: PubChem BioAssay, National Center for Advancing Translational Sciences (NCATS)
BCR signal inh: blocks chronic active B-cell receptor signaling; AID 493014; ABC-DLBCL IkBa-CBG/CBR reporter, luminescence ratio, 4 h; 340,000 tested, 0.05% active; Potency, µM (series often up to 46.1 µM), most hits filed as inhibitors; active means well fitted inhibition curve with a large enough effect in the signal ratio, with a control signal flat, not every such curve was filed as active; inconclusive means small, poorly fitted or top-dose-only effect, or effect the other way, or a change in a side signal; the % refers to the signal ratio
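Doxycycline induced both beetle luciferases in TMD8 lymphoma cells; IKK-driven degradation limits the IkappaBalpha-fused green signal, while red luminescence normalises for cell number and nonspecific effects. Compounds tested up to 46 uM, 4 hrs.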
MCF10A rereplic: inducers of DNA re-replication in MCF 10A breast cells. MCF 10A DNA re-replication, Hoechst nuclear intensity, 48 h. Potency, µM (top dose mostly 46.1 µM), actives largely listed as activators. 350,000 tested, 2.9% active. AID 624296; further: nearly all actives have a fitted effect of over 50% in size
IL-1B inflam inh: blocks inflammasome-driven IL-1 beta release | activity change, % at 57.5 µM | THP-1 LPS/ATP IL-1B secretion, AlphaLISA, 16 h; hits give low values | 360,000 tested, 4.7% active; in the data active means activity change below about -50%; inconclusive means mostly about -30% to -49%
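Secreted IL-1B measured by AlphaLISA bead assay after 16 h compound exposure of THP-1 cells; compounds (final up to 57.5 uM) added 1 h before LPS (250 ng/mL) and ATP (1.25 mM) stimulation; lower signal means less secretion.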
DT40 TDP1 CPT: DT40-hTDP1 cell growth loss with CPT; AID 686979; Potency, µM (series often up to 46.2 µM), usual class: inhibitors; chicken DT40 Tdp1-/-;hTDP1 cells + 20 nM CPT, ATP luminescence, 48 h; 420,000 tested, 12% active; further: nearly all actives have a fitted effect of over 55% in size
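Chicken DT40 Tdp1-/- cells stably complemented with human TDP1 were seeded at 400 cells/well in medium containing 20 nM camptothecin, exposed to pin-transferred compounds, and grown at 37 °C for at least 48 hr. Viability was read as ATP luminescence.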
TDP1 cell noCPT: qHTS for Inhibitors of human tyrosyl-DNA phosphodiesterase 1 (TDP1): qHTS in cells in absence of CPT; DT40 Tdp1-/- hTDP1 cells, no CPT, ATP luminescence, 48 h; 420,000 tested, 15% active; Potency, µM (series often up to 46.2 µM), usual class: inhibitors; further: nearly all actives have a fitted effect of over 55% in size
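Luminescent ATP content (CellTiter-Glo) served as the growth readout. Knockout chicken DT40 cells expressing human TDP1 were exposed to compounds without camptothecin for a minimum 48 hr at 37 °C.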
SW480 rereplic: DNA re-replication induction in SW480 cells. SW480 DNA re-replication, Hoechst DNA content imaging, 48 h. Potency, µM (top dose mostly 46.1 µM), usual class: activators. 340,000 tested, 1.8% active; further: nearly all actives have a fitted effect of over 55% in size
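DNA re-replication was detected as more nuclei of elevated Hoechst intensity after 48 hr exposure to compound (23 nL pinned per well of 250 cells).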
Of the large screens only hits and unclear results are named; the others gave an inactive call. Shown are actives, neighbours in structure and some others; about 19% of the full set was active somewhere. Unless noted, the call rests on the fitted dose curve; in most records, active means well fitted curve in the direction sought with a large enough effect; inconclusive means small, poorly fitted or top-dose-only effect, or another doubt; inactive means no such curve, though single readings can be large; an effect the other way counts as inactive or inconclusive.

COc1cccc(CN(C)CC(=O)N2CCN(S(=O)(=O)c3ccccc3)CC2)c1	none (no result: BCR signal inh, MCF10A rereplic, SW480 rereplic)
CCn1c(SCC(N)=O)nc2sc3c(c2c1=O)CCN(C)C3	DT40 TDP1 CPT 23µM, TDP1 cell noCPT 13µM
CC(C)(C)c1ccc(Nc2n[nH]c3ccccc23)cc1	DT40 TDP1 CPT inconclusive, TDP1 cell noCPT inconclusive (no result: BCR signal inh, MCF10A rereplic, SW480 rereplic)
CCN1/C(=C/c2cc[n+](CCCS(=O)(=O)[O-])c3ccccc23)Sc2ccccc21	none
CCC(Oc1ccccc1)C(=O)Nc1ncc([N+](=O)[O-])s1 (stereo not drawn)	BCR signal inh inconclusive, DT40 TDP1 CPT inconclusive, TDP1 cell noCPT inconclusive
COc1ccc2cc(CN(CCCN3CCOCC3)Cc3nnnn3C3CCCC3)c(=O)[nH]c2c1	MCF10A rereplic inconclusive, DT40 TDP1 CPT inconclusive
CCOc1ccc(CCNC(=O)c2ccc3c(Cl)c4c(nc3c2)CCCC4)cc1	DT40 TDP1 CPT inconclusive, TDP1 cell noCPT 23µM (no result: BCR signal inh, MCF10A rereplic, IL-1B inflam inh, SW480 rereplic)
CCc1ccc(NC(=O)CSc2nc(-c3ccc(C)cc3)nc3c2Cc2c(CO)cnc(C)c2O3)cc1	none (no result: MCF10A rereplic, IL-1B inflam inh, SW480 rereplic)
Cc1ccc(NC(=O)c2c(C)oc3ccc(O)c(CN4CCN(Cc5ccccc5)CC4)c23)cc1	DT40 TDP1 CPT 21µM (no result: BCR signal inh, MCF10A rereplic, IL-1B inflam inh, SW480 rereplic)
O=[N+]([O-])c1ccc(O)c(-c2cc(C(F)(F)F)nc(-c3ccccc3)n2)c1	MCF10A rereplic inconclusive, IL-1B inflam inh -62, DT40 TDP1 CPT 0.58µM, TDP1 cell noCPT 0.65µM
CC1(C(=O)NS(=O)(=O)c2ccc(Cl)s2)CCN1C(=O)C1CCCCC1 (stereo not drawn)	TDP1 cell noCPT 7.31µM (no result: BCR signal inh, MCF10A rereplic, SW480 rereplic)
O=C(NCCN1CCOCC1)c1ccc(/C=C2\Sc3ccccc3N(Cc3ccccc3F)C2=O)cc1	BCR signal inh inconclusive, MCF10A rereplic inconclusive, DT40 TDP1 CPT inconclusive, TDP1 cell noCPT inconclusive, SW480 rereplic 18µM
Cc1ccc(NC(=O)c2c(C)oc3ccc(O)c(CN4CCCCCC4)c23)c(C)c1	DT40 TDP1 CPT 9.2µM, TDP1 cell noCPT 6.5µM (no result: BCR signal inh, MCF10A rereplic, IL-1B inflam inh, SW480 rereplic)
OCC(O)/C=N/Nc1nc(N2CCCCC2)nc(N2CCCCC2)n1 (stereo not drawn)	none
CCOC(=O)c1ccc(NC(=O)c2ccccc2N(C)S(=O)(=O)c2ccccc2)cc1	DT40 TDP1 CPT 18µM, TDP1 cell noCPT inconclusive
Cc1ccccc1CN1C(=O)/C(=C\c2ccc(C(=O)NCCN3CCOCC3)cc2)Sc2ccccc21	BCR signal inh inconclusive, MCF10A rereplic 21µM, IL-1B inflam inh inconclusive, DT40 TDP1 CPT inconclusive, TDP1 cell noCPT inconclusive, SW480 rereplic inconclusive
Cc1ccccc1OCCn1cc(C(=O)c2ccco2)c2ccccc21	DT40 TDP1 CPT inconclusive, TDP1 cell noCPT 23µM (no result: BCR signal inh, MCF10A rereplic, IL-1B inflam inh, SW480 rereplic)
CCC(C(=O)Nc1c(C)cccc1C)n1c(-c2cnc(C)cn2)nc2ccccc21 (stereo not drawn)	none (no result: BCR signal inh, MCF10A rereplic, SW480 rereplic)
CCc1nc2c(OCC3COc4ccccc4O3)cccn2c1N(C)C(=O)c1cccs1 (stereo not drawn)	DT40 TDP1 CPT inconclusive, TDP1 cell noCPT inconclusive (no result: BCR signal inh, MCF10A rereplic, SW480 rereplic)
O=c1c2ccccc2nc(SCc2ccc([N+](=O)[O-])cc2)n1CCCO	DT40 TDP1 CPT 10µM, TDP1 cell noCPT 6.5µM
CC(NC(=O)c1cc2cc(Br)ccc2oc1=N)c1ccccc1 (stereo not drawn)	MCF10A rereplic inconclusive, IL-1B inflam inh -51, DT40 TDP1 CPT 16µM, TDP1 cell noCPT 16µM
Cc1ccc(C2OCC(C)([N+](=O)[O-])CO2)cc1 (stereo not drawn)	none (no result: BCR signal inh)
NC(=S)NNc1cccc2cccnc12	MCF10A rereplic inconclusive, DT40 TDP1 CPT 6.5µM, TDP1 cell noCPT 12µM, SW480 rereplic inconclusive
CCCOc1ccc(C(F)(F)F)cc1NS(=O)(=O)c1ccc(Cl)nc1	BCR signal inh inconclusive, MCF10A rereplic inconclusive, IL-1B inflam inh -64.9, DT40 TDP1 CPT 14.6µM, TDP1 cell noCPT inconclusive, SW480 rereplic inconclusive
Cc1noc(C)c1-c1ccc(C(=O)NCCC(F)(F)F)c2occc12	DT40 TDP1 CPT 15µM, TDP1 cell noCPT inconclusive (no result: BCR signal inh, MCF10A rereplic, SW480 rereplic)
O=C(Oc1cncc(Cl)c1)c1ccco1	none
COc1ccc(N(C(=O)CNC(=O)c2ccco2)C(C(=O)NCC2CCCO2)c2ccccc2)cc1 (stereo not drawn)	none
C=CC[n+]1ccc(/C=C2\C=Cc3cc(C)ccc3N2CC)c2ccccc21	BCR signal inh inconclusive, MCF10A rereplic inconclusive, IL-1B inflam inh -66, DT40 TDP1 CPT 0.29µM, TDP1 cell noCPT 0.21µM
CN(CC(=O)Nc1ccc(Cl)c(C(F)(F)F)c1)C(=O)CCN1C(=O)C2CC=CCC2C1=O (stereo not drawn)	DT40 TDP1 CPT 9.2µM, TDP1 cell noCPT inconclusive
CN1C(=O)/C(=C/c2ccc(C(F)(F)F)cc2)Sc2ccc(C(=O)N3CCN(c4ccccn4)CC3)cc21	MCF10A rereplic inconclusive, DT40 TDP1 CPT inconclusive, TDP1 cell noCPT inconclusive
CCOc1ccc(Oc2ccc(NC(=O)CSc3nncn3C)cc2)cc1	MCF10A rereplic inconclusive
C/C(=N/NC(=O)c1ccc2c(c1)OCO2)c1cccc([N+](=O)[O-])c1	BCR signal inh inconclusive
Cc1c(C(=O)Nc2ccncc2)sc2nc(-c3ccc(F)cc3)cn12	MCF10A rereplic inconclusive, DT40 TDP1 CPT 7.3µM, TDP1 cell noCPT 5.2µM
CC(NC(=O)C(=O)Nc1c2c(nn1-c1ccc(F)cc1)CSC2)c1ccccc1 (stereo not drawn)	TDP1 cell noCPT 8.2µM (no result: MCF10A rereplic, IL-1B inflam inh, SW480 rereplic)
COc1ccc(N2CCN(C(CNC(=O)c3ccco3)c3cccnc3)CC2)cc1 (stereo not drawn)	DT40 TDP1 CPT inconclusive, TDP1 cell noCPT inconclusive
O=C(C1CCCN(S(=O)(=O)c2cccc3nonc23)C1)N1CCN(c2cccc(Cl)c2)CC1 (stereo not drawn)	MCF10A rereplic inconclusive, IL-1B inflam inh -53, DT40 TDP1 CPT 16µM, TDP1 cell noCPT 23µM
O=C(Nc1ccc(F)c(Cl)c1)c1cc(C2CCCCN2C(=O)c2ccc3c(c2)CCO3)on1 (stereo not drawn)	DT40 TDP1 CPT 16.4µM, TDP1 cell noCPT 20.6µM (no result: BCR signal inh, MCF10A rereplic, SW480 rereplic)
